In PubChem BioAssay (NCI):
Compounds without any hit were thinned out: in the full panel of roughly 83,000, 20% have a hit.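 Treatment: one concentration, 48 hours, 96-well format. Scoring: percent growth, with anything below 10 considered active.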 Unmarked numbers belong to inactive results. Activity calls are given as the source filed them.

These compounds were tested on MDA-MB-468 breast (assay: NCI-60 one-dose screen, 48 h (100 = growth as untreated, 0 = no growth, -100 = all killed)). Settings: 10 µM unless noted.

| SMILES | growth |
| --- | --- |
| O=C(Cn1ccnc1)Nc1ccc(-c2nc3ccccc3s2)cc1 | 0.748% (active) |
| O=C(Nc1ccc(Cl)c(C(F)(F)F)c1)Nc1ccc2c(ccn2C(=O)c2cccc(F)c2)c1 | 9.28% (active) |
| O=C(OC(OC(=O)c1cc(Cl)cc(Cl)c1)c1cccc2ccccc12)c1ccccc1 (stereo not given) | 111% |
| CCCCN(CCCC)CC(CN(CC)CC)OC(=O)Nc1ccccc1 (stereo not given) | 90% |
| COc1ccc(C2=C(Nc3ccc(C(=O)Nc4ccccc4)cc3)C(=O)N(C)C2=O)cc1 | 88.1% |
| C=C(C)[C@@H]1CC[C@]2(C(=O)N3CCN(C)CC3)CC[C@]3(C)[C@H](CC[C@@H]4[C@@]5(C)CC(=C/c6ccncc6)/C(=N/O)C(C)(C)[C@@H]5CC[C@]43C)[C@@H]12 | 62.2% |
| Nc1c(C(=O)Nc2cccc(C(F)(F)F)c2)sc2nc3c(cc12)CCCCCC3 | -24.9% (active) |
| CC1CN=C(c2cccc(-c3ccc(-c4ccccc4)o3)c2)N1 (stereo not given) | -35.5% (active) |
| COC(=O)c1n[nH]c2ccc3nc(-c4cn[nH]c4C(F)(F)F)c4c(c3c12)CCCC4 | 73.8% |
| O=c1[nH]c2cc(O)ccc2n2cc3c(F)cccc3c12 | 28.7% |
| O=C(Nc1cccc(Cl)c1)Oc1c(Br)c(Br)c(Br)c(Br)c1Br | 94.1% |
| C=C(C)[C@@H]1CC[C@@]2(C(=O)O)CC[C@]3(C)C(CCC4[C@@]5(C)CCC(OS(=O)(=O)c6ccccc6)C(C)(C)C5CC[C@]43C)C12 (stereo not given in full) | 53.9% |
| Cn1ccnc1C(=O)/C=C/c1ccc(NC(=O)Nc2ccc(F)cc2)cc1 | 6.47% (active) |
| CCNc1ncnc2c1cnn2C1CCCO1 (stereo not given) | 102% |
| O=c1ccc2ccccc2o1 | 114% |
| CCOC(=O)N1C/C(=C/c2ccc(OC)cc2)C(=O)/C(=C/c2ccc(OC)cc2)C1 | -28.9% (active) |
| Cc1ccc(C(=O)/C(=C\c2ccc([N+](=O)[O-])cc2)S(=O)Cc2ccc(F)cc2)cc1 (stereo not given) | -10.3% (active) |
| COc1ccc(C2C=C(c3ccc(Cl)c(Cl)c3)N=C3SC(C)=CN32)cc1 (stereo not given) | 88.6% |
| CC(C)C(C)(C)C(=O)C(C)(C)C(C)(C)C | 90.1% |
| CN1CCN(Cc2ccc(NC(=O)c3[nH]ncc3Nc3ncnc4[nH]ccc34)cc2)CC1 | -51.8% (active) |

| SMILES | growth |
| --- | --- |
| Cc1cc(C)c(O)c(C(=O)CC(Br)C(=O)O)c1 (stereo not given) | 74.9% |
| O=C(NCCNC(=O)c1ccc(Cl)cc1Cl)c1ccc(Cl)cc1Cl | 104% |
| O=C(N=Nc1c(O)[nH]c2ccccc12)Nc1ccccc1Cl | 11.5% |
| CC(=O)c1c(C)c2cnc(Nc3ccc(N4CCNCC4)cn3)nc2n(C2CCCC2)c1=O | 26.9% |
| Cc1ccccc1N=C(N)Nc1ccccc1C (tested in a mixture with another compound) | 87.1% |
| CCCCNC(=O)c1cc(NCc2cc(O)ccc2O)ccc1O | 93.6% |
| O=C(Nc1ccc(Cl)cc1)N1CCN(c2ccc3nncn3n2)CC1 | -78.2% (active) |
| COc1ccc(-c2nn(-c3cccc(NC(=O)c4cccc(C(F)(F)F)c4)c3)cc2-c2ccncc2)cc1Cl | 31.4% |
| Nc1ccc(-c2ccc(-c3ccccc3N)c3[nH]c4ccccc4c23)cc1 | -5.32% (active) |
| COc1cc2nc(N3CCCC3)nc(NCc3ccccc3)c2cc1OC | 45.2% |
| CCCCn1c(Cc2ccc(OC)cc2)nc2cc(OC)c(OC)cc2c1=O | 46.7% |
| CCN1CCN(c2nc(NNC(=O)c3cccc(OC)c3)nc(N3CCN(C(c4ccccc4)c4ccccc4)CC3)n2)CC1 | 54.7% |
| Cc1ccc(/C=C/C(=O)c2ccc(F)cc2)s1 | 42.2% |
| O=C(/C=C/c1ccccc1)c1ccc2ccccc2c1 | 47.8% |
| Oc1cccc2ccc(-c3nnc(SCc4ccc(O)c5ncccc45)n3-c3ccccc3)nc12 | 6.6% (active) |
| Cc1ccc(C2(C)NC(=O)N(CC(=O)Nc3cccc(C)c3)C2=O)cc1 (stereo not given) | 89% |
| Cn1c2c(c3ccccc31)CCN1C[C@@H]3CCCC[C@H]3C[C@@H]21 | -16.1% (active) |
| CCOC(=O)C1CCN(c2ccc(N3C[C@@H](CNCc4ccc(C(=N)N)cc4)OC3=O)cc2)CC1 | 100% |
| Cn1cc(-c2csc(-c3cn(C)c4ccccc34)n2)c2cnccc21 | -27.1% (active) |
| COc1ccc2[nH]cc(-c3csc4nc(-c5ccccc5)cn34)c2c1 | 21.2% |
